The record followed here is the supplement of paper PMC6555819.

For the test, the system named is RARb:RXRa (NR concentration 270 nM, RXRa partner concentration 90 nM). Put plainly: PBM binding z-score (relative to random genomic background probes); higher = stronger binding; sequences stand for … in GC…GCGATTGACAGCGTAGAATGAAGG
The method in brief: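 Ligand-free nuclear receptor dimers were bound for 1 h to custom Agilent 4×180K protein-binding microarrays. Detection used antibodies against each partner (one per run). Binding z-scores rest on regression-normalized fluorescence, with random background probes as the reference.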
Sequence AATACAGGGTCATCGTAGGCCAGAGAACGCACAG came in with a PBM binding z-score of 4.56. The same measure for CCGACTGGGGCATAAGGTTACGATAAGCCAGCCC: 1.77; for CGTCCAAGGTCAGAGAGGTAAGTGAATGCCGAGT: 4.67; for TCGAGTAGGTTACCAATGGGGCGTTCAGCTTTCT: 0.773.

CCTCCTGGGCCAAAGGTCATTGATTCCAATGCTC: the PBM binding z-score came to 4.3. As for GCGACTGGGGCATCAGGAGGTTACCATAACTTAA, the PBM binding z-score came out at 1.21. Under CCTATTAGTTGACCATAAGGGCAACGGAAGCTCG stands 1.54; under CAAACTAGGTCAACGGAAGGTCAAAGTCCGCATG, 5.04; under ACTATTAGTTGAGACGCGGGCAACCGATAGGTTG, 0.15. In turn, ACTAGTTAGTCAGCTGAGGTCACACACAATTCGG registered a PBM binding z-score of 3.3. Under ATCGAAAGGTCGAAGGTGAATATACCCACCCGAA stands 4.04. Consider ATATCTAGGTTAGCTGGGGTCATTCAGACTAGGC, for which the PBM binding z-score stood at 3.18. TCTTGTAGATCAAGCAGGTTAAGAAGGCCTGAGT yielded a PBM binding z-score of 0.128. Under CCAGACAGGTTAAAGGTAACTCAGTCTGGTACGC stands 1.69; under TCTTGTAGATCAAAGGTTAAGTAAGCCGAAGCCT, 2.23; under TCTGCAAGGTCAGTTGGTCAGCTAACGAGCTGCC, 4.43. As to TTACCAAGGTGAAGGTCGCTGATCCCTCTGTAGA, the PBM binding z-score was 2.5.

In turn, ACTTACGGGGCAACGAGGTTATAGCACGCGTATA displayed a PBM binding z-score of 1.63. Take TCTGCTAGGTCAACGATGGTCAGCCAATCTGCTA: the PBM binding z-score is 4.26.

For ATCTCTACGTAACCAAGTTCAGTGAATGCCGAAC, the PBM binding z-score was found to be 0.836. The same measure for GCTATTAGTTGAAAGGGCATCCGAATGATTCTCG: 1.65; for CGAACTAGGTCGTTGACAGGACAGTGAATAGTAA: 1.18; for TCATATAGGTAACAGGTGAAAGTCGGTGTGGTAA: 1. Under AGAATGAGGTTACCAAAGATCAGGGACACGCTTG stands 2.14; under CGAACTAGGTCAAGGACAGTGCATCTCCGCACGC, 3.97; under CCTACTGGGCCATCTGGTCATTGATATCAACGTT, 0.606. The same measure for CGTCCAAGGTCAAAGGAGGTCAGTGAAGACAGAT: 5.6. For ACTAGCAGGCCAAGTTTGGGTGACTCAAACAAAG, the PBM binding z-score is 0.418. Under CAAACTAGGTCACCGGAAGGTCAAAATCCGCATG stands 5.11; under CCTGCTAGGTCAATGGTCAACTAAAGCAGCTCGC, 3.79. The same measure for CCAGACAGGTGAGAAGGTATCTCAGCCTCGATTA: 0.303. TCTAGCAAGCCAGAGGGTCACTCAAGAGGTACGG yielded a PBM binding z-score of 1.62.

Regarding CGTCCAAGGTCAGAGAGCTCAGTGAATGCCGAGT, the PBM binding z-score worked out at 4.6. Sequence CGTCCAAGGTCAAGGTCAGCGAAAGAGACTCGAA returned a PBM binding z-score of 5.52. Take CCTACTCGGCCATTCAGAGGTCATTGATCATATG: the PBM binding z-score amounted to 3.27. The same measure for TCGAATAGGTTACCAATGGGGCATTCAGCTTTCT: 1.57.

The sequence ATCGAGAGGTCGAAGGTGAGTATACCCACCCGAA showed a PBM binding z-score of 2.8. Under CCTTGCAGGCCAGGGTCACTCAAGCATTTCGCTT stands 2.79. Under TCGCGTAGGTTAGTCGGGGCATTCAGCCAACATA stands 0.559. The same measure for AGGATGAGGTTACCAAAGATCAGGGAAACGCTTG: 2.12.
